Measurements as given in the supplement of paper PMC8728848.
The full list was thinned out, with the strongest signals kept by preference.

Columns and labels:
Assay in all cases: glycan array binding signal (z-score within array); higher = stronger binding
Details in all cases: glycan notation: IUPAC condensed, linker removed
[1] = target: GalNAc(b1-3)Gal
How it was run: (§1)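 Negative Z-scores can be read as non-binding. The Z-score is calculated within each array and then averaged across arrays of one protein sequence at different concentrations or buffers and across linkers. Arrays, 3228 in all, were curated from the Consortium for Functional Glycomics database and kept only where the protein sequence was available.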

[2] = target: GalNAc(b1-3)Gal(a1-4)Gal(b1-4)GlcNAc(b1-3)Gal(b1-4)Glc
How it was run: as §1

[3] = target: GalNAc(b1-4)GlcNAc(b1-2)Man(a1-3)[GalNAc(b1-4)GlcNAc(b1-2)Man(a1-6)]Man(b1-4)GlcNAc(b1-4)GlcNAc
How it was run: as §1

[4] = target: GalNAc(b1-6)GalNAc
How it was run: as §1

[5] = target: GalNAc3S(b1-4)GlcNAc3S
How it was run: as §1

[6] = target: GlcNAc(a1-4)Gal(b1-4)GlcNAc(b1-3)Gal(b1-4)[Fuc(a1-3)]GlcNAc(b1-3)Gal(b1-4)[Fuc(a1-3)]GlcNAc
How it was run: as §1

[7] = target: GlcNAc(b1-2)[GlcNAc(b1-4)]Man(a1-3)[GlcNAc(b1-4)][GlcNAc(b1-2)[GlcNAc(b1-6)]Man(a1-6)]Man(b1-4)GlcNAc(b1-4)[Fuc(a1-6)]GlcNAc
How it was run: as §1

[8] = target: GlcNAc(b1-3)Gal(b1-4)GlcNAc(b1-3)Gal(b1-4)GlcNAc(b1-2)Man(a1-3)[GlcNAc(b1-3)Gal(b1-4)GlcNAc(b1-3)Gal(b1-4)GlcNAc(b1-2)Man(a1-6)]Man(b1-4)GlcNAc(b1-4)GlcNAc
How it was run: as §1

[9] = target: GlcNAc(b1-3)Gal(b1-4)GlcNAc(b1-3)[GlcNAc(b1-3)Gal(b1-4)GlcNAc(b1-3)]GalNAc
How it was run: as §1

[10] = target: Man(a1-2)Man(a1-3)[Man(a1-6)]Man(a1-6)[Man(a1-2)Man(a1-3)]Man(b1-4)GlcNAc(b1-4)GlcNAc
How it was run: as §1

[11] = target: Man(b1-4)GlcNAc
How it was run: as §1

[12] = target: Neu5Ac(a2-3)Gal
How it was run: as §1

[13] = target: Neu5Ac(a2-3)Gal(b1-3)GalNAc(b1-4)Gal(b1-4)Glc
How it was run: as §1

[14] = target: Neu5Ac(a2-3)Gal(b1-4)GlcNAc(b1-2)Man(a1-3)[Neu5Ac(a2-3)Gal(b1-4)GlcNAc(b1-2)Man(a1-6)]Man(b1-4)GlcNAc(b1-4)[Fuc(a1-6)]GlcNAc
How it was run: as §1

[15] = target: Neu5Ac(a2-6)Gal(b1-3)GlcNAc(b1-3)[Gal(b1-4)GlcNAc(b1-6)]Gal(b1-4)Glc
How it was run: as §1

[16] = target: Neu5Ac(a2-6)Gal(b1-4)GlcNAc(b1-2)Man(a1-3)[Gal(b1-4)GlcNAc(b1-2)Man(a1-6)]Man(b1-4)GlcNAc(b1-4)GlcNAc
How it was run: as §1

[17] = target: Neu5Ac(a2-6)Gal(b1-4)GlcNAc6S
How it was run: as §1

[18] = target: Neu5Gc(a2-3)Gal(b1-4)[Fuc(a1-3)]GlcNAc
How it was run: as §1

B1: B1567 (Bifidobacterium sp) (protein)
chain: MKFTTAKKAVALTGAVAMLVSVAACGSDSGKSSQPAQDSDVKEITVWAWEPSLTQVAKDFEKETGIKVDLKNVGTNTKEYTQLDNAIEAGSGAPDVAQVEYYAVPQYAIKGNLLDITDKTSGYKDFYTPGPWASVQFAGKVYGLPMDSGPMAFFYNKEVFDKAGVDAEQIKTWDQYYDAAKKIHALGDNYYITSDTGDAGFFDSMTWLAGAKPFQTSSDGSEVTVNLTEDKGVKTFTDFWQKLLDEGLLDTKTAGWSEDWFKGMVDGTIASLFTGAWMPANLANSAADGAGKWRVTQMPTADGSTTNSENGGSSLAVLASTKKADAAYQFIEYANHGAGVATRVAGGAFPADKASLEKDSFKNATTVKNADGQDVDYFGGQKYNEVLAQAAENVSSGYQFLPFEVKARTIFGDYFGKSYTGDQKLSDGVAAWQKALQDYGKDQGFTVK
glycan array binding signal (z-score) [1]: -0.116
glycan array binding signal (z-score) [2]: -0.139
glycan array binding signal (z-score) [3]: 0.398
glycan array binding signal (z-score) [4]: -0.095
glycan array binding signal (z-score) [5]: -0.058
glycan array binding signal (z-score) [6]: 0.042
glycan array binding signal (z-score) [7]: -0.12
glycan array binding signal (z-score) [8]: 0.008
glycan array binding signal (z-score) [9]: -0.052
glycan array binding signal (z-score) [10]: 0.007
glycan array binding signal (z-score) [11]: -0.154
glycan array binding signal (z-score) [12]: -0.108
glycan array binding signal (z-score) [13]: -0.112
glycan array binding signal (z-score) [14]: -0.063
glycan array binding signal (z-score) [15]: -0.118
glycan array binding signal (z-score) [16]: -0.128
glycan array binding signal (z-score) [17]: -0.094
glycan array binding signal (z-score) [18]: -0.036
